# PubChem BioAssay (NCI)
# Compounds without any hit were thinned out: in the full panel of roughly 79,000, 15% have a hit. Active and inactive are the calls of the source. Cut-off read from the data, not from the text of the source: active = growth inhibition above about 70%; inactive = the rest.
# Assay: NCI Yeast Anticancer Drug Screen. Data for the rad50 strain (AID 155);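 note: 0% = growth of vehicle-only cultures of the same strain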
# Details: S. cerevisiae rad50 strain growth inhibition; at 50.0 µM; active compounds read high
# Summary of the method: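 Cells are treated with compound, grown, and their growth is then scored against vehicle-only cultures of the same repair-deficient yeast strain.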
row,SMILES,growth inhibition
1,O=C1C=C/C(=N/c2ccc(O)o2)c2ccccc21,36.8% (inactive)
2,N#CCCCNc1ccccc1,-19.1% (inactive)
3,Cc1cccc(C(C)(C)C)c1NC(=O)C(=O)C(C(=O)/C=C\c1ccccc1)C1OC(=O)c2ccccc21 (stereo not given),7.4% (inactive)
4,CC1(C)OCC(Cc2ccc3c(c2)OCO3)CO1,1.7% (inactive)
5,CCOC(=O)N1CC(C)N(C(=O)OCC)CC1C (stereo not given),-3.9% (inactive)
6,CCc1ccc(NC(=O)CCC(=O)O)cc1,-1.15% (inactive)
7,Cc1ccc(N=Nc2c(N)ccc3ccccc23)cc1,90.5% (active)
8,CC(C)C1OCC(CO)([N+](=O)[O-])CO1 (stereo not given),-45% (inactive)
9,Cc1c(-c2ccc3c(c2)COC3)sc(N)c1C#N,4.7% (inactive)
10,COc1cc2c(OC)cc1CSCc1sc(C)c(c1Br)CSC2,19.1% (inactive)
11,CC(C)c1ccc(OC(=O)Nc2c(Cl)cccc2Cl)cc1,-18.4% (inactive)
12,COc1ccc(NC(=O)COc2ccc(Cl)cc2Cl)cc1,22.9% (inactive)
13,Cc1ccccc1C(=O)OCC(=O)c1ccc(-c2ccccc2)cc1,-17.6% (inactive)
14,Nc1n[n+](-c2ccc(Cl)cc2)no1,67% (inactive)
15,CCOC(=O)c1c(-c2ccc([N+](=O)[O-])cc2)c(/C=N\O)n(-c2ccccc2)c1C,1.45% (inactive)
16,CCCOC(=O)NC(C)C(=O)NC(CCC(=O)NC(CCCC(N)C(=O)O)C(=O)NC(C)C(=O)O)C(=O)O (stereo not given),-20.8% (inactive)
17,COc1ccc(-c2cc(-c3ccc(Cl)cc3)on2)cc1,-15.1% (inactive)
18,Cc1cc([N+](=O)[O-])c(C)c(Br)c1C,-8.45% (inactive)
19,CCOC(=O)c1ccc(OC)c2[nH]c3c(c(=O)c12)C(=O)c1[nH]c2c(OC)ccc(C(=O)OCC)c2c(=O)c1C3=O,-25.4% (inactive)
20,O=C1C2=C(Nc3ccccc3N2)OC1c1ccc2c(c1)OCO2 (stereo not given),4.15% (inactive)

row,SMILES,growth inhibition
1,CC(=O)NNC(=S)N/C=C(\C#N)S(=O)(=O)c1ccc(C)cc1,-44.5% (inactive)
2,CS(=O)(=O)OCC1C2CCC(CC2)C1COS(C)(=O)=O (stereo not given),4.5% (inactive)
3,N#C/C(=C\c1c[nH]c2ccccc12)c1ccc([N+](=O)[O-])cc1,-13.9% (inactive)
4,O=C(CC1C(=O)Nc2ccccc2S1=O)Nc1cccc(Cl)c1 (stereo not given),-32.2% (inactive)
5,NC(=O)Nc1nc(-c2ccccc2)no1,-16.7% (inactive)
6,CC(=O)Nc1c(C(N)=O)cnn1-c1ccccc1,17.9% (inactive)
7,CC1=NC=C(O)c2ccccc2O1,24.4% (inactive)
8,O=C(O)c1ccc(SSc2ccc(C(=O)O)cn2)nc1,9.9% (inactive)
9,CC1(C)C2CCC13CS(=O)(=O)N1O[C@]13C(=O)O2 (stereo not given in full),19.3% (inactive)
10,CC(=O)Oc1ccccc1C1CCCCC1,-1.7% (inactive)
11,Nc1nnc(Cc2cccc3ccccc23)o1,-1.05% (inactive)
12,Nc1nnnn1CCc1ccccc1,7.75% (inactive)
13,O=C(COc1cc(Cl)ccc1Cl)NCc1ccc(Cl)cc1,15.2% (inactive)
14,CC(NC(=O)N(C)C)NC(=O)N(C)C,-17.9% (inactive)
15,CC(C)Sc1nc2ccc(NC(=O)/C=C/C(=O)O)cc2s1,18.9% (inactive)
16,Cn1c(=O)c2c(nc(Br)n2CC(=O)c2ccc([N+](=O)[O-])cc2)n(C)c1=O,24.8% (inactive)
17,CCCCOC(=O)CNC(=O)c1ccc(C)c(OCc2ccccc2)c1[N+](=O)[O-],0.5% (inactive)
18,COC(=O)/C=C(\C(=O)OC)c1cc(C)c2cc(C(C)C)ccc(C)c1-2,4.25% (inactive)
19,CCOC(=O)c1cnc(SCc2ccccc2)[nH]c1=O,-6.1% (inactive)
20,CCC(C#N)(c1ccccc1)N(CCc1ccccc1)C(=O)c1ccccc1 (stereo not given),-5.8% (inactive)

# Assay: NCI Yeast Anticancer Drug Screen. Data for the mec2-1 strain (AID 157)
# Details: S. cerevisiae mec2-1 strain, at 50.0 µM, active compounds read high
# Summary of the method: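 Using mec2-1 yeast: add compound, measure growth, express inhibition versus vehicle-treated cultures.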
row,SMILES,growth inhibition
1,O=C1C=C/C(=N/c2ccc(O)o2)c2ccccc21,52.3% (inactive)
2,N#CCCCNc1ccccc1,-15% (inactive)
3,Cc1cccc(C(C)(C)C)c1NC(=O)C(=O)C(C(=O)/C=C\c1ccccc1)C1OC(=O)c2ccccc21 (stereo not given),-4.95% (inactive)
4,CC1(C)OCC(Cc2ccc3c(c2)OCO3)CO1,-11.1% (inactive)
5,CCOC(=O)N1CC(C)N(C(=O)OCC)CC1C (stereo not given),-7.1% (inactive)
6,CCc1ccc(NC(=O)CCC(=O)O)cc1,-9.15% (inactive)
7,Cc1ccc(N=Nc2c(N)ccc3ccccc23)cc1,87.2% (active)
8,CC(C)C1OCC(CO)([N+](=O)[O-])CO1 (stereo not given),-18.4% (inactive)
9,Cc1c(-c2ccc3c(c2)COC3)sc(N)c1C#N,-4.3% (inactive)
10,COc1cc2c(OC)cc1CSCc1sc(C)c(c1Br)CSC2,21.5% (inactive)
11,CC(C)c1ccc(OC(=O)Nc2c(Cl)cccc2Cl)cc1,-27.6% (inactive)
12,COc1ccc(NC(=O)COc2ccc(Cl)cc2Cl)cc1,26.8% (inactive)
13,Cc1ccccc1C(=O)OCC(=O)c1ccc(-c2ccccc2)cc1,-9.4% (inactive)
14,Nc1n[n+](-c2ccc(Cl)cc2)no1,87.8% (active)
15,CCOC(=O)c1c(-c2ccc([N+](=O)[O-])cc2)c(/C=N\O)n(-c2ccccc2)c1C,6.7% (inactive)
16,CCCOC(=O)NC(C)C(=O)NC(CCC(=O)NC(CCCC(N)C(=O)O)C(=O)NC(C)C(=O)O)C(=O)O (stereo not given),-19.9% (inactive)
17,COc1ccc(-c2cc(-c3ccc(Cl)cc3)on2)cc1,11.2% (inactive)
18,Cc1cc([N+](=O)[O-])c(C)c(Br)c1C,-20.2% (inactive)
19,CCOC(=O)c1ccc(OC)c2[nH]c3c(c(=O)c12)C(=O)c1[nH]c2c(OC)ccc(C(=O)OCC)c2c(=O)c1C3=O,15.6% (inactive)
20,O=C1C2=C(Nc3ccccc3N2)OC1c1ccc2c(c1)OCO2 (stereo not given),-9.95% (inactive)

row,SMILES,growth inhibition
1,CC(=O)NNC(=S)N/C=C(\C#N)S(=O)(=O)c1ccc(C)cc1,-26.4% (inactive)
2,CS(=O)(=O)OCC1C2CCC(CC2)C1COS(C)(=O)=O (stereo not given),17.3% (inactive)
3,N#C/C(=C\c1c[nH]c2ccccc12)c1ccc([N+](=O)[O-])cc1,-10% (inactive)
4,O=C(CC1C(=O)Nc2ccccc2S1=O)Nc1cccc(Cl)c1 (stereo not given),-31.1% (inactive)
5,NC(=O)Nc1nc(-c2ccccc2)no1,7.15% (inactive)
6,CC(=O)Nc1c(C(N)=O)cnn1-c1ccccc1,26.6% (inactive)
7,CC1=NC=C(O)c2ccccc2O1,12.4% (inactive)
8,O=C(O)c1ccc(SSc2ccc(C(=O)O)cn2)nc1,19.1% (inactive)
9,CC1(C)C2CCC13CS(=O)(=O)N1O[C@]13C(=O)O2 (stereo not given in full),2.7% (inactive)
10,CC(=O)Oc1ccccc1C1CCCCC1,-28.6% (inactive)
11,Nc1nnc(Cc2cccc3ccccc23)o1,-11.4% (inactive)
12,Nc1nnnn1CCc1ccccc1,6.3% (inactive)
13,O=C(COc1cc(Cl)ccc1Cl)NCc1ccc(Cl)cc1,2.1% (inactive)
14,CC(NC(=O)N(C)C)NC(=O)N(C)C,-22.3% (inactive)
15,CC(C)Sc1nc2ccc(NC(=O)/C=C/C(=O)O)cc2s1,8.65% (inactive)
16,Cn1c(=O)c2c(nc(Br)n2CC(=O)c2ccc([N+](=O)[O-])cc2)n(C)c1=O,16.1% (inactive)
17,CCCCOC(=O)CNC(=O)c1ccc(C)c(OCc2ccccc2)c1[N+](=O)[O-],-6.1% (inactive)
18,COC(=O)/C=C(\C(=O)OC)c1cc(C)c2cc(C(C)C)ccc(C)c1-2,-22.2% (inactive)
19,CCOC(=O)c1cnc(SCc2ccccc2)[nH]c1=O,-9.8% (inactive)
20,CCC(C#N)(c1ccccc1)N(CCc1ccccc1)C(=O)c1ccccc1 (stereo not given),-0.5% (inactive)
